A selection: hits, their analogues and other compounds. The true share with any hit is near 3.6%.
Mtb hypoxia inh – reduces hypoxia-regulated biosensor signal in M. tuberculosis; M. tuberculosis hypoxia-regulated fluorescent reporter, fluorescence; fluorescence inhibition, % (no concentration beside the values); hit rate 0.1% among 300,000; AID 1159583; in the data active means fluorescence inhibition mostly above about 23%, no sharp cut-off; inactive means mostly below about 17%
Mtb betalactam – beta-lactam sensitization of Mtb H37Rv; inhibition, % at 25 µM; hit rate 0.27% among 330,000; M. tuberculosis H37Rv growth with meropenem, percent inhibition; call rule not given here;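 further: growth measured after seven days incubation then overnight dye step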
GDH-TPI counter – inhibits GDH-TPI coupling enzymes, artifact for Mtb FBA screen; GDH-TPI coupled enzyme counterscreen, NADH absorbance; hit rate 1.2% among 360,000; inhibition, % at 4.8 µM; AID 588335; in the data active means inhibition above about 30%
DUSP3 inh – DUSP3 (human) phosphatase inhibition | hit rate 0.52% among 290,000 | P51452 | recombinant VHR phosphatase, pNPP absorbance | AID 1654 | inhibition, % at 13.3 µM; in the data active means inhibition above about 50%
Target sequence (P51452 whole entry, looked up): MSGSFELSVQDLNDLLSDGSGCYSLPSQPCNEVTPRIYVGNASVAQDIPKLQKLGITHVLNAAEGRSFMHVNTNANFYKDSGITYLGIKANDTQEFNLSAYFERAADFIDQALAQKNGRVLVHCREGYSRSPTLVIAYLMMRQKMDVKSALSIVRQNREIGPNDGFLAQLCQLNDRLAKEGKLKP
Mtb FBA inh – Mtb fructose-bisphosphate aldolase inhibition; purified M. tuberculosis FBA, fluorescence read-out; AID 588726; hit rate 2.3% among 360,000; inhibition, % at 1 µM; P9WQA3; in the data active means inhibition above about 27%
Target sequence (P9WQA3 whole entry, looked up): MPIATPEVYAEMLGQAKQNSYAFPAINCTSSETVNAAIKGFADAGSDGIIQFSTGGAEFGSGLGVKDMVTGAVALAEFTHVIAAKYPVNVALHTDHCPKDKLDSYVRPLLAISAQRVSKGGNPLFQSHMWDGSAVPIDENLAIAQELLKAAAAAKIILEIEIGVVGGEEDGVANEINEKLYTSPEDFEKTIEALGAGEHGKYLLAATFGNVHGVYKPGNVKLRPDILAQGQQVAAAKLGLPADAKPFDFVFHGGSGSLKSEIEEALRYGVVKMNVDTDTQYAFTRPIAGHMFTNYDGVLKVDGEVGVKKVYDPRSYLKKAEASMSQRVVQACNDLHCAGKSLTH
Of the large screens only hits and unclear results are named; the others gave an inactive call.

Cc1cc(OCC(=O)C(C)(C)C)c2c(C)c(C)c(=O)oc2c1	Mtb FBA inh 48.6
Cc1ccc(C(=O)C2CCN(CC(=O)NCc3ccc(F)cc3)CC2)cc1	DUSP3 inh 53.3 (no result: Mtb hypoxia inh)
O=C(CSC1=NNC(c2ccccn2)S1)Nc1ccc(C(F)(F)F)cc1 (stereo unspecified)	GDH-TPI counter 32
CC1Oc2ccccc2C=C1/C=N/NC(=O)[C@@H](C)NC(=O)OC(C)(C)C (stereo partly specified)	GDH-TPI counter 38 (no result: Mtb hypoxia inh)
COc1ccc(Cn2c(=O)[nH]c3cc(C(=O)NCCCOC(C)C)ccc3c2=O)cc1	none
O=C(N/N=C/c1cccc([N+](=O)[O-])c1)c1cccc2cc[nH]c12	DUSP3 inh 52 (no result: Mtb hypoxia inh)
Cn1c(-c2ccc(C=O)s2)nc2ccccc21	none
Cc1ccc2nc(-c3ccc(-c4ccccn4)s3)cn2c1	Mtb FBA inh active
COc1cccc(/C=C2\Oc3cc(OCC(=O)N4CCC[C@H]4C(=O)O)ccc3C2=O)c1	GDH-TPI counter 36.3 (no result: Mtb hypoxia inh)
COc1ccc(/C=N\NC(=S)SCN2C(=O)C3CCC(C)(C2=O)C3(C)C)cc1 (stereo unspecified)	GDH-TPI counter 46.3 (no result: Mtb hypoxia inh, DUSP3 inh)
O=C(NCc1cccnc1)/C(=C/c1ccc(-c2cccc(Cl)c2)o1)S(=O)(=O)c1ccccc1	none (no result: Mtb hypoxia inh)
COC(=O)C1=CN(Cc2ccc(OC)c(OC)c2)C=C(C(=O)OC)C1c1cccc(OC)c1OC	Mtb FBA inh 140
COc1ccc(C=NNS(=O)(=O)c2ccc(Br)cc2)cc1COc1ccccc1[N+](=O)[O-]	none (no result: Mtb betalactam, GDH-TPI counter, DUSP3 inh, Mtb FBA inh)
O=C(Cc1ccc(Cl)cc1)NNC1CC(=O)N(c2ccc3ccccc3c2)C1=O (stereo unspecified)	none
COc1ccc(C(=O)ON=Cc2ccc(S(=O)(=O)c3ccc(Cl)cc3)nc2)cc1	none (no result: Mtb betalactam, GDH-TPI counter, DUSP3 inh, Mtb FBA inh)
CCOC(=O)NCc1ccc2c(c1)cc(C)n2C	DUSP3 inh 51
Cc1ccc(S(=O)(=O)Nc2ccc(Nc3nccn4c(-c5ccc6ccccc6c5)cnc34)cc2)cc1	GDH-TPI counter 32 (no result: Mtb hypoxia inh, Mtb betalactam, DUSP3 inh)
COc1cc(/C=N/NC(=O)C(=O)NCc2cccnc2)ccc1O	GDH-TPI counter 34.5 (no result: Mtb hypoxia inh)
CCOc1ccc2[nH]c(C)c(CN3CCN(CC)CC3)c(=O)c2c1	none
CCC(C)Sc1ccc(C2N[C@@](C)(C(=O)OC)C3C(=O)N(CC)C(=O)C23)cc1 (stereo partly specified)	none (no result: Mtb betalactam, GDH-TPI counter, DUSP3 inh, Mtb FBA inh)
COC(=O)c1ccc(NC2=CC(=O)CC(C)(C)C2)cc1	GDH-TPI counter 43.6
COC(=O)Cc1c(C)c2ccc(O)c(CN3CCCC(C)C3)c2oc1=O (stereo unspecified)	none (no result: Mtb FBA inh)
Cc1nn(C)cc1/C=C1\SC(=S)NC1=O	none
Cc1c(NC(=O)c2ccccc2N)cccc1C(=O)O	none
Cc1cc(C)n2nc(N)c(N=Nc3ccccc3)c2n1	Mtb hypoxia inh 83.9
O=C(COc1ccc2c3c(c(=O)oc2c1)CCC3)NCCN1CCOCC1	none
Fc1ccc(-c2nc3ccccn3c2NCc2ccc3c(c2)OCO3)cc1	Mtb FBA inh 39.4
O=C(Nc1ccc2c(c1)OCO2)c1cccs1	none
Cc1cc(SCC(=O)NN=Cc2ccco2)nc2ccccc12	none (no result: Mtb betalactam, GDH-TPI counter, DUSP3 inh, Mtb FBA inh)
CC1Oc2ccccc2C=C1C=NNC(=O)c1cccnc1 (stereo unspecified)	none (no result: Mtb betalactam, GDH-TPI counter, DUSP3 inh, Mtb FBA inh)
CC(C)c1ccccc1-n1c(SCC(=O)c2ccc3c(c2)NC(=O)CO3)nc2ccccc2c1=O	Mtb FBA inh 122
COc1ccc(/C=C(\NC(=O)c2cccs2)C(=O)NN)cc1OC	GDH-TPI counter 38, DUSP3 inh 52
COc1cc(C)c(Br)cc1S(=O)(=O)NCc1cccs1	DUSP3 inh 54
CCOc1cc(C(=O)N2CCN(c3ccc(C(C)=O)cc3)CC2)cc(OCC)c1OCC	GDH-TPI counter 31.2 (not shown: Mtb hypoxia inh)
NS(=O)(=O)c1ccc(N2N=C(c3ccccc3)CC2c2cccc(F)c2)cc1 (stereo unspecified)	Mtb FBA inh active
CC(=O)c1cccc(NC(=O)CCCOc2ccc(C)cc2)c1	Mtb hypoxia inh active
O=C(COc1ccccc1)NCc1ccccc1	none (not shown: Mtb hypoxia inh)
Cc1ccc(CNc2cnccn2)s1	none
Cc1noc(C)c1COc1ccc(C(=O)N2CCCC(C(N)=O)C2)cc1 (stereo unspecified)	none
O=C(NN=Cc1cccs1)C(=O)N1CCCC1	none (no result: Mtb betalactam, GDH-TPI counter, DUSP3 inh, Mtb FBA inh)
